The compounds below were run on Pectobacterium parmentieri SCC3193 (assay: DuctApe activity index (growth/respiration on compound as sole nutrient source, blank-subtracted) (activity index (0-3)); higher = stronger utilization of the compound, active = 3 or more). Settings: nutrient role (plate category): nitrogen.
Experimental: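 Biolog Phenotype Microarray plates PM1, PM2A (carbon), PM3 (nitrogen) and PM4 (phosphorus/sulfur) inoculated with P. parmentieri SCC3193 in M9-C minimal salts medium with Biolog dye A, and read in the OmniLog for 46 h. Each well was tested in triplicate and the experiment was run twice. DuctApe computed a blank-subtracted activity index (AV, 0-3) from the mean curves; growth is positive at AV >= 3 and negative at AV <= 2.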

DuctApe activity index, inactive:
CCC(N)C(=O)O (racemic) [DL-a-Amino-N-Butyric acid] 1
NC(=O)NCCC[C@H](N)C(=O)O [L-Citrulline] 0
NC(=O)NC(N)=O [Biuret] 0
N[C@@H]1C(O)O[C@H](CO)[C@@H](O)[C@@H]1O (stereo partly drawn) [D-Mannosamine] 2
NO [Hydroxylamine] 0
CC(O)C(N)=O (racemic) [DL-Lactamide] 0
NCC(=O)N[C@@H](CCC(N)=O)C(=O)O 1

Same assay, conditions: nutrient role (plate category): phosphate & sulphur

DuctApe activity index, inactive:
N[C@@H]1[C@@H](O)[C@H](O)[C@@H](COP(=O)(O)O)O[C@@H]1O [D-Glucosamine-6-Phosphate] 2
O=c1ccn(C2OC(COP(=O)(O)O)C(O)C2O)c(=O)[nH]1 (centres undefined) [Uridine 5`-Monophosphate] 2
Cc1cn([C@H]2C[C@H](O)[C@@H](COP(=O)(O)O)O2)c(=O)[nH]c1=O [Thymidine 5`-Monophosphate] 2
N[C@@H](CSC[C@H](N)C(=O)O)C(=O)O [Lanthionine] 1
Nc1ccn([C@@H]2O[C@H](CO)[C@@H](OP(=O)(O)O)[C@H]2O)c(=O)n1 [Cytidine 3`-Monophosphate] 2
O=S(=O)(O)SSS(=O)(=O)O [Tetrathionate] 1
OC[C@H]1O[C@@H](S)[C@H](O)[C@@H](O)[C@@H]1O [1-Thio-b-D-Glucose] 0
NC(=O)CCCCC1CCSS1 (racemic) [DL-Lipoamide] 1
N[C@@H](CS)C(=O)NCC(=O)O 1
O=S(=O)(O)CCO [2-Hydroxyethane Sulfonic acid] 1
Nc1ncnc2c1ncn2[C@@H]1O[C@H](COP(=O)(O)O)[C@@H](O)[C@H]1O [Adenosine 5`-Monophosphate] 1
Nc1ncnc2c1ncn2[C@@H]1O[C@H](CO)[C@@H](OP(=O)(O)O)[C@H]1O [Adenosine 3`-Monophosphate] 2

Source: the supplement of paper PMC6518042
